Assay results reported in PubChem BioAssay AID618 (Sanford-Burnham Center for Chemical Genomics, 2007).
The campaign covered roughly 87,000 compounds. About 540 (0.62%) were called active. The rule behind the calls is not given here. The list comes from a sample in which actives are over-represented; it also holds similar structures and randomly drawn compounds. Entries with a potency or affinity are not part of this list.

assay: inhibitors of MT1-MMP promoter transcription, cell-based, luciferase reporter, luminescence (AID 618); conditions: MT1-MMP promoter luciferase reporter cells;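 note: actives suppress MT1-MMP promoter-driven transcription so potencies describe inhibitors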

Which outcome does the source give for `O=C(CN(CC1CCCO1)C(=O)CCC(=O)Nc1nccs1)NCc1ccc2c(c1)OCO2` (centres undefined) here?
Its outcome is “inactive”.

With `CCOC(=O)C(C)Oc1cccc2c(=O)n(CC(=O)N3CCc4ccccc43)ccc12` (centres undefined) as the compound, how does the outcome read?
The outcome was “inactive”.

With `CCOC(=O)N1CCN(C(=O)c2ccccc2-c2ccccc2)CC1` as the compound, how does the outcome read?
Its outcome is “active”.

With `C=CCNC(=O)C1CCN(c2nc(C)cc(-c3ccccc3)n2)CC1` as the compound, how does the outcome read?
Its outcome is “inactive”.

For `CCC(C)(C)n1nnnc1C(c1cc2ccc(OC)cc2[nH]c1=O)N1CCc2ccccc21` (centres undefined), which outcome is on record?
Its outcome is “inactive”.

With `O=C(NCCCCCNC(=O)c1ccco1)c1ccco1` as the compound, how does the outcome read?
The outcome was “inactive”.

With `Cc1cc(N)n2ncc(-c3ccccc3)c2n1` as the compound, how does the outcome read?
Its outcome is “inactive”.

With `COc1ccc(C2=NOC(C(=O)NCc3cccs3)C2)cc1` (centres undefined) as the compound, how does the outcome read?
Its outcome is “inactive”.

For `O=C(O)CCn1c(=S)oc2ccccc21`, which outcome is on record?
Its outcome is “inactive”.

With `Cc1ccc(S(=O)(=O)n2nc(-c3ccc(Cl)cc3)nc2NCc2ccco2)cc1` as the compound, how does the outcome read?
The outcome was “inactive”.

Which outcome does the source give for `C=CCn1c(=O)c2ccccc2n2c(SCc3csc(-c4ccccc4)n3)nnc12` here?
Its outcome is “inactive”.

With `Cn1c(C(=O)NCCN2CCCCCC2)cc2c(=O)n(C)c3ccccc3c21` as the compound, how does the outcome read?
Its outcome is “inactive”.

For `O=C(CSCc1c(Cl)cccc1Cl)Nc1nccs1`, which outcome is on record?
Its outcome is “inactive”.

Which outcome does the source give for `O=C(CCSCCc1ccccn1)Nc1ccc(Br)cn1` here?
Its outcome is “inactive”.

With `COCCn1c(=O)c2c3c(sc2n(CC(N)=O)c1=O)CCCC3` as the compound, how does the outcome read?
Its outcome is “inactive”.

For `CCOc1ccc(NC(=O)c2cnccn2)cc1`, which outcome is on record?
Its outcome is “inactive”.

With `O=C(Nc1nnc(-c2ccco2)s1)c1ccccc1` as the compound, how does the outcome read?
The outcome was “inactive”.

For `Cc1ccc(-c2nnc(-c3ccccc3)o2)cc1`, which outcome is on record?
The outcome was “inactive”.

For `COc1ccc(S(=O)(=O)Nc2nnc(C(C)(C)C)s2)cc1`, which outcome is on record?
The outcome was “inactive”.

For `c1ccc(NC2=Nc3ccccc3CC2)cc1`, which outcome is on record?
The outcome was “inactive”.

Which outcome does the source give for `Clc1ccc(OCc2nc(-c3ccccn3)no2)c(Br)c1` here?
Its outcome is “inactive”.

For `O=C(Nc1ccc(N2CCCCC2)c(C(=O)O)c1)c1ccco1`, which outcome is on record?
Its outcome is “inactive”.

Which outcome does the source give for `COc1ccc(NS(=O)(=O)c2cc(C(=O)O)ccc2C)cc1` here?
Its outcome is “inactive”.

With `CSCCOC(=O)c1[nH]c2c(c1C)C(=O)CC(c1ccco1)C2` (centres undefined) as the compound, how does the outcome read?
Its outcome is “active”.

Which outcome does the source give for `CCN1C(=C2C(=O)c3ccccc3C2=O)C=Cc2ccccc21` here?
Its outcome is “inactive”.

For `COc1ccccc1-c1nnc(SCC(=O)O)n1C`, which outcome is on record?
Its outcome is “inactive”.

For `CCn1ncc(Br)c1C(=O)Nc1ccc(C(=O)OC(C)C)cc1`, which outcome is on record?
Its outcome is “inactive”.

For `C/C=C/COC(=O)c1[nH]c2c(c1C)C(=O)CC(c1ccco1)C2` (centres undefined), which outcome is on record?
The outcome was “active”.

With `Cc1ccc(-c2nc(NC(=O)CSc3nnc(C)s3)ns2)cc1` as the compound, how does the outcome read?
The outcome was “inactive”.

For `Cc1c(C(=O)OCC2CCCO2)[nH]c2c1C(=O)CC(c1ccco1)C2` (centres undefined), which outcome is on record?
Its outcome is “inactive”.

With `c1ccc2nc(-c3nc4ccccc4[nH]3)ccc2c1` as the compound, how does the outcome read?
The outcome was “active”.

Which outcome does the source give for `CCOc1nc(NCCc2ccc(OC)c(OC)c2)nc(N2CCN(c3ccc(OC)cc3)CC2)n1` here?
Its outcome is “inactive”.

For `CCOC(=O)CSC1=C(C#N)C(c2ccc(C)s2)CC(=O)N1` (centres undefined), which outcome is on record?
Its outcome is “active”.

For `O=C(N/N=C/c1ccc([N+](=O)[O-])s1)c1cccc(Br)c1`, which outcome is on record?
The outcome was “inactive”.

Which outcome does the source give for `COCCn1c(C)cc(C(=O)COC(=O)c2n[nH]c3ccccc23)c1C` here?
The outcome was “active”.

With `CN1CCC(C2(O)c3ccccc3CSc3sccc32)CC1` (centres undefined) as the compound, how does the outcome read?
The outcome was “inactive”.

Which outcome does the source give for `Cc1ccc(-c2cc(=O)[nH][nH]2)c(C)c1` here?
Its outcome is “inactive”.

With `CCc1nnc(NC(=O)c2c(OC)cccc2OC)s1` as the compound, how does the outcome read?
Its outcome is “inactive”.

For `COC(=O)c1ccccc1NC(=O)C1CC=CCC1C(=O)O` (centres undefined), which outcome is on record?
Its outcome is “inactive”.

With `Cc1cc(OCC(=O)N2CCc3ccccc3C2)c2c(-c3ccccc3)cc(=O)oc2c1` as the compound, how does the outcome read?
Its outcome is “inactive”.

For `CC(=O)c1ccc(Oc2cc(C)nc(NCc3ccccc3)n2)cc1`, which outcome is on record?
The outcome was “inactive”.

With `CCn1c(=O)cc(SCC(=O)N2CCCCC2)c2ccccc21` as the compound, how does the outcome read?
Its outcome is “inactive”.

Which outcome does the source give for `C=C(C)Cn1c(CCNC(=O)C(C)(C)C)nc2ccccc21` here?
Its outcome is “inactive”.

For `CCOc1cc(-c2nnc(-c3ccco3)o2)cc(OCC)c1OCC`, which outcome is on record?
The outcome was “inactive”.

Which outcome does the source give for `Cc1ccc(NC(=O)CN2CC(C)SC2=NC2CCCCC2)cc1` (centres undefined) here?
The outcome was “active”.

With `Cc1ccc(Cc2nc(-c3ccccn3)no2)cc1` as the compound, how does the outcome read?
The outcome was “inactive”.

Which outcome does the source give for `CCC1Oc2ccccc2N(CC(=O)Nc2ccc(OC)cc2OC)C1=O` (centres undefined) here?
The outcome was “inactive”.

Which outcome does the source give for `Cc1cc(C(=O)Nc2ccccc2)oc1C` here?
The outcome was “inactive”.

For `CCCCOc1cccc(C(=O)O)c1`, which outcome is on record?
Its outcome is “inactive”.

For `COc1ccc(N2CCN(C(=O)c3ccc(CS(=O)(=O)c4ccc(OC)cc4)o3)CC2)cc1`, which outcome is on record?
The outcome was “inactive”.

With `Cc1ccc2c(c1)C(N1CCCC1=O)CC(c1ccco1)N2` (centres undefined) as the compound, how does the outcome read?
The outcome was “active”.

With `Cc1ccc(NC(=O)c2ccc(N3C(=O)C4CC=C(Cl)CC4C3=O)cc2)cc1` (centres undefined) as the compound, how does the outcome read?
The outcome was “inactive”.

For `O=C1CC(N2CCC(c3nc4ccccc4o3)CC2)C(=O)N1c1ccc(Cl)cc1` (centres undefined), which outcome is on record?
Its outcome is “inactive”.

With `CCOc1ccc(CCNC(=O)C(O)c2ccccc2)cc1` (centres undefined) as the compound, how does the outcome read?
The outcome was “inactive”.

With `Cc1nnc(NC(=O)CSc2nccn2-c2cccc(C)c2C)s1` as the compound, how does the outcome read?
The outcome was “active”.

With `O=c1cc(-c2ccccc2)[nH]c2ccccc12` as the compound, how does the outcome read?
Its outcome is “inactive”.

Which outcome does the source give for `COc1ccc(-c2cc3nc(C)cc(C)n3n2)cc1` here?
The outcome was “inactive”.

For `O=C(NCCN1CCOCC1)c1ccc2ccccc2n1`, which outcome is on record?
Its outcome is “inactive”.

For `Cc1cc(C)c(S(=O)(=O)N2CCC(C(=O)NCc3ccco3)CC2)c(C)c1`, which outcome is on record?
The outcome was “inactive”.

Which outcome does the source give for `Cc1cccc(CCNC(=O)C2CCC(=O)N2Cc2ccc(F)cc2)c1` (centres undefined) here?
Its outcome is “inactive”.

With `CCOc1cccc(NC(=O)C2CC(=O)N(C)C2)c1` (centres undefined) as the compound, how does the outcome read?
The outcome was “inactive”.

With `NC1=NC2(CCC(c3ccccc3)CC2)n2c(nc3ccccc32)N1` (centres undefined) as the compound, how does the outcome read?
The outcome was “inactive”.

For `CSCC[C@H](NC(=O)OC(C)(C)C)c1nnc(SCC(N)=O)o1`, which outcome is on record?
Its outcome is “inactive”.

Which outcome does the source give for `COc1ccc(OC)c(NC(=O)C2CCCN2C(=O)OCc2ccccc2)c1` (centres undefined) here?
Its outcome is “inactive”.

With `Cc1[nH]c2ccc(C(=O)O)cc2c1C` as the compound, how does the outcome read?
The outcome was “inactive”.

For `CCCC(=O)Nc1cnc(NC(=O)c2cccc(F)c2)cc1C`, which outcome is on record?
Its outcome is “inactive”.

For `CCOc1nc(C)ccc1-c1noc(-c2ccco2)n1`, which outcome is on record?
The outcome was “inactive”.

Which outcome does the source give for `CC1=CC(=C2C(=O)c3ccccc3C2=O)C=C(C)O1` here?
Its outcome is “inactive”.

Which outcome does the source give for `CCc1ccc(-c2cn3nc(C)c(C)nc3n2)cc1` here?
The outcome was “active”.

With `O=C1c2ccccc2S(=O)(=O)N1Cc1cc(=O)n2ccsc2n1` as the compound, how does the outcome read?
Its outcome is “inactive”.

For `Cc1ccnn1CC(=O)N/N=C/c1ccco1`, which outcome is on record?
The outcome was “inactive”.

For `COc1ccccc1/C=N/n1c(C)nnc1-n1nc(C)cc1C`, which outcome is on record?
Its outcome is “inactive”.

For `CCOc1ccc(-c2nnc(NC3=NCCCCC3)o2)cc1`, which outcome is on record?
The outcome was “inactive”.

Which outcome does the source give for `CCN(CC)CCCNC(=O)c1[nH]c(C)c(C(=O)NC2CCCCC2)c1C` here?
Its outcome is “inactive”.

With `CCn1c(=NC(=O)CN2C(=O)CCC2=O)sc2c(C)cc(C)cc21` as the compound, how does the outcome read?
The outcome was “inactive”.

Which outcome does the source give for `Cc1c(C(=O)OCC2CCCO2)[nH]c2c1C(=O)CC(c1ccc(N(C)C)cc1)C2` (centres undefined) here?
The outcome was “inactive”.

With `COc1ccc(-c2nn(-c3ccccc3)cc2C(=O)N2CCOCC2)cc1` as the compound, how does the outcome read?
Its outcome is “inactive”.

With `CC(=O)N1CCc2cc(S(=O)(=O)CCC(=O)O)ccc21` as the compound, how does the outcome read?
Its outcome is “inactive”.

Which outcome does the source give for `COc1ccc(-c2noc(CCC(=O)Nc3nc4ccccc4s3)n2)cc1` here?
Its outcome is “inactive”.
